Screens: PubChem BioAssay, National Center for Advancing Translational Sciences (NCATS)
MCF10A rerep: inducers of DNA re-replication in MCF 10A breast cells. MCF 10A DNA re-replication, Hoechst nuclear intensity, 48 h. Potency, µM (series often up to 46.1 µM), for inactives: at the highest dose activity, positive = re-replication, most hits filed as activators. actives 2.9% (n = 350,000). AID 624296; further: % of control where 0% means no effect; nearly all actives have a fitted effect of over 50% in size
PTAP TSG101 blk: blocks PTAP/TSG101 interaction to inhibit HIV-1 budding. Q99816. Fluorescence polarization, FITC-PTAP peptide / Tsg101 binding. Potency, µM (top dose mostly 115 µM), without a hit: at the highest dose activity change, negative = inhibition, actives largely listed as inhibitors. 340,000 tested, under 10 active. AID 493005; active means well fitted inhibition curve with a large enough effect in the main read-out, with a control signal flat, not every such curve was filed as active; inconclusive means small, poorly fitted or top-dose-only effect, or effect the other way, or a change in a side signal; inactive means no such curve, though single readings can be large or run the other way; further: % of control where 0% means no effect
Target sequence (Q99816 whole entry, looked up): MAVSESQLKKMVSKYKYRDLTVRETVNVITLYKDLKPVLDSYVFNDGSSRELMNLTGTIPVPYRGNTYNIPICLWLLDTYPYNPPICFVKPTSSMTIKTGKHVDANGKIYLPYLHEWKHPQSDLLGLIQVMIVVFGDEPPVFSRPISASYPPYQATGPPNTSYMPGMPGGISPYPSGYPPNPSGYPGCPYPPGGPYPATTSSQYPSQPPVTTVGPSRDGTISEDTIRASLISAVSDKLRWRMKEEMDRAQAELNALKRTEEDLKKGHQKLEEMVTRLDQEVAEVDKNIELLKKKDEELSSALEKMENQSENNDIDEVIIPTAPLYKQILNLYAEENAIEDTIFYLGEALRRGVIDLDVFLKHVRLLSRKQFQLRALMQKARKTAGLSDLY
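Tsg101 binding domain (10 uM final) was mixed with compound and a FITC-labeled PTAP peptide (50 nM final) in HEPES pH 7.5 buffer with NaCl, Tween 20, EDTA and TCEP; fluorescence polarization was read after 20 min at r.t.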
RGS4 inh: inhibitors of human regulator of G protein signaling 4 | P49798 | Transcreener GDP fluorescence polarization, RGS4-accelerated GTP hydrolysis | Potency, µM (highest dose often 114 µM), for the others: at the top dose activity change, negative = inhibition, actives largely listed as inhibitors | actives 0.039% (n = 390,000) | AID 504845; further: on the % scale 0 is the no-effect control and ±100 the full control effect; nearly all actives have a fitted effect of over 75% in size
Target sequence (P49798 whole entry, looked up): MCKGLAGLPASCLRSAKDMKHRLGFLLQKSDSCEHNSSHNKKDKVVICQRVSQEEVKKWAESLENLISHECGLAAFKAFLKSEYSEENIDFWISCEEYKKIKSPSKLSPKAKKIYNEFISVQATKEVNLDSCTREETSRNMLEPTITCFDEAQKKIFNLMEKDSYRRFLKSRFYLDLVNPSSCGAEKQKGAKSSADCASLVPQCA
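MLSMR compounds (23 nl, pin-transferred) preincubated 10 min at room temperature with a 500nM (2x) first reagent, then RGS4 at 900nM (2x) plus Transcreener GDP mix added; fluorescence polarization (620/688 nm) read before and after 90 min at 30 °C.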
KB-V1 MDR tox: KB-V1 MDR subline cytotoxicity; KB-V1 MDR cells viability, CellTiter-Glo, 72 h; Potency, µM (titrated, usually from 46.1 µM), hits mostly cytotoxic; actives 3.4% (n = 400,000); further: on the % scale 0 is the no-effect control and ±100 the full control effect; nearly all actives have a fitted effect of over 60% in size
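Following 72 h at 37 degrees C with compound, KB-V1 cell viability was read by CellTiter-Glo luminescence, medium being phenol-red-free DMEM plus 10% FBS; concentration-response parameters came from normalized, curve-fitted qHTS data.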
KB-3-1 cytotox: kills parental KB-3-1 adenocarcinoma cells. KB-3-1 viability, CellTiter-Glo ATP luminescence, 72 h. Potency, µM (top dose mostly 46.1 µM), hits mostly cytotoxic. actives 1.4% (n = 400,000). AID 1347075; further: on the % scale 0 is the no-effect control and ±100 the full control effect; nearly all actives have a fitted effect of over 60% in size
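Cytotoxicity in the drug-sensitive parental line KB-3-1 was scored as loss of CellTiter-Glo luminescence following 72 h incubation with compound. Values come from curve fitting of normalized concentration-response data.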
SW480 rereplic: DNA re-replication induction in SW480 cells | SW480 DNA re-replication, Hoechst DNA content imaging, 48 h | Potency, µM (top dose mostly 46.1 µM), inactives show at the highest dose re-replication activation, actives largely listed as activators | actives 1.8% (n = 340,000); further: % of control where 0% means no effect; nearly all actives have a fitted effect of over 55% in size
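Quantitative HTS format with DMSO vehicle controls; 48 hr drug incubation at 37 C, then 40 min Hoechst staining and scanning imager measurement at 405 nm excitation.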
Numbers without * were called inactive; [ ] = another dose, or the depositor's remark. The list is not random: actives were taken first. Their share in the collection is about 6.6%. Unless noted, the call rests on the fitted dose curve; in most records, active means well fitted curve in the direction sought with a large enough effect; inconclusive means small, poorly fitted or top-dose-only effect, or another doubt; inactive means no such curve, though single readings can be large; an effect the other way counts as inactive or inconclusive. Potency means the concentration at half of the fitted maximal effect.

`CCn1c2ccccc2c2nnc(SCC(=O)NC(CC(C)C)C(=O)OC)nc21` (configuration not stated) gave MCF10A rerep 1%, PTAP TSG101 blk -5%, RGS4 inh 10%, KB-V1 MDR tox 5.2µM*, KB-3-1 cytotox inactive and SW480 rereplic 0%.
For Nc1cc(N)nc(SCCOc2ccccc2F)n1 the results were MCF10A rerep 17%, PTAP TSG101 blk -3%, RGS4 inh -38%, KB-V1 MDR tox 23µM*, KB-3-1 cytotox inactive and SW480 rereplic 0%.
`COc1ccc2c(c1)C=C/C2=C/c1ccc(N(C)C)cc1` gave KB-V1 MDR tox inactive and KB-3-1 cytotox inactive.
For COc1ccc(C(=O)Oc2c(Sc3ccc(Cl)cc3)c(C)nn2C(C)(C)C)cc1OC the results were RGS4 inh 3%, KB-V1 MDR tox inactive and KB-3-1 cytotox inactive.
Screening N=c1c(C(=O)NCC2CCCO2)cc2c(=O)n3ccccc3nc2n1Cc1ccccc1 (configuration not stated) returned MCF10A rerep 3.7µM*, PTAP TSG101 blk -3%, RGS4 inh -8%, KB-V1 MDR tox inactive, KB-3-1 cytotox inactive and SW480 rereplic 2.6µM*.
`NC(=O)c1nn(Cc2ccccc2)c(=O)c2ccccc12` gave MCF10A rerep -1%, PTAP TSG101 blk -4%, RGS4 inh 20%, KB-V1 MDR tox inconclusive, KB-3-1 cytotox inactive and SW480 rereplic -6%.
For CCOP(=O)(OCC)C(Cc1ccc(OC)c(OC)c1)N=C(c1ccccc1)c1ccccc1 (configuration not stated) the results were KB-V1 MDR tox 15µM* and KB-3-1 cytotox inactive.
CCOC(=O)c1c(C)n(-c2ccc(OC)cc2)c2ccc(OC(=O)COc3ccccc3)cc12 was read as RGS4 inh 6%.
Screening N=c1c(C(=O)NCC2CCCO2)cc2c(=O)n3ccccc3nc2n1Cc1ccccc1Cl (configuration not stated) returned MCF10A rerep 3.3µM*, PTAP TSG101 blk -1%, RGS4 inh 15%, KB-V1 MDR tox inactive, KB-3-1 cytotox inconclusive and SW480 rereplic 21µM*.
For CCOC(=O)C1=C(C)NC(c2cccs2)C(=O)N1 (configuration not stated) the results were MCF10A rerep 13%, PTAP TSG101 blk -3%, RGS4 inh -18%, KB-V1 MDR tox inactive, KB-3-1 cytotox inactive and SW480 rereplic inconclusive.
`CNC(=O)C1CCC(Cn2c(=O)c3sccc3n(CC(=O)N3CCCC(C)C3)c2=O)CC1` (configuration not stated) gave RGS4 inh -14%, KB-V1 MDR tox inactive and KB-3-1 cytotox inactive.
For Cc1ccc(C(=O)CSc2nnc(-c3ccccc3)n2-c2ccccc2)o1 the results were MCF10A rerep inconclusive, PTAP TSG101 blk -4%, RGS4 inh 3%, KB-V1 MDR tox inconclusive, KB-3-1 cytotox inactive and SW480 rereplic 3%.
For C[C@H](O)Cc1cc2ccccc2c(=O)o1 the results were MCF10A rerep 2.9µM*, RGS4 inh -8%, KB-V1 MDR tox inactive, KB-3-1 cytotox inactive and SW480 rereplic 1%.
CC1=C(C(=O)OCc2ccc3c(c2)OCO3)C(c2ccc(Cl)cc2)NC(=O)N1 (configuration not stated) was read as MCF10A rerep inconclusive, PTAP TSG101 blk -4%, RGS4 inh 9%, KB-V1 MDR tox 12µM*, KB-3-1 cytotox inconclusive and SW480 rereplic 7%.
`C(=N\Nc1nc2ccccc2s1)/c1ccccn1` gave MCF10A rerep inconclusive, PTAP TSG101 blk 0%, RGS4 inh -12%, KB-V1 MDR tox inconclusive, KB-3-1 cytotox inconclusive and SW480 rereplic inconclusive.
For CCOCCCn1c(=NC(C)=O)c(C#N)cc2c(=O)n3ccccc3nc21 the results were MCF10A rerep 2.6µM*, PTAP TSG101 blk -3%, RGS4 inh -4%, KB-V1 MDR tox inactive, KB-3-1 cytotox inactive and SW480 rereplic 7.3µM*.
Screening COc1ccc(OC)c(NC(=O)c2c3c(nc4ccccc24)CCC3)c1 returned MCF10A rerep -1%, PTAP TSG101 blk -6%, RGS4 inh 0%, KB-V1 MDR tox 6.5µM*, KB-3-1 cytotox inactive and SW480 rereplic 9%.
`COc1cccc(NC(=O)COc2ncnc3sc(C)c(C)c23)c1` gave MCF10A rerep -4%, PTAP TSG101 blk -2%, RGS4 inh 26%, KB-V1 MDR tox inactive, KB-3-1 cytotox inactive and SW480 rereplic -9%.
Screening Cc1cc(-c2ccc(C(C)C)c(S(=O)(=O)N3CCN(c4ccccc4)CC3)c2)on1 returned MCF10A rerep inconclusive, PTAP TSG101 blk -3%, RGS4 inh -25%, KB-V1 MDR tox 12µM*, KB-3-1 cytotox 5.8µM* and SW480 rereplic 6.5µM*.
Cc1ccc(Cl)cc1-n1ncc2c(N3CCN(Cc4ccccc4)CC3)ncnc21 was read as RGS4 inh 11%, KB-V1 MDR tox inconclusive and KB-3-1 cytotox inconclusive.
For O=C(CCl)N1N=C(c2cccs2)CC1c1ccco1 (configuration not stated) the results were MCF10A rerep 18µM*, PTAP TSG101 blk -1%, RGS4 inh -9%, KB-V1 MDR tox inconclusive, KB-3-1 cytotox inconclusive and SW480 rereplic 12µM*.
For COC(=O)c1cccnc1-n1c(=O)c2cccnc2n(CC(=O)Nc2cccc(C)c2)c1=O the results were RGS4 inh -1%, KB-V1 MDR tox inactive and KB-3-1 cytotox inactive.
For N=c1c(C(=O)NC2CCCC2)cc2c(=O)n3ccccc3nc2n1CCN1CCOCC1 the results were MCF10A rerep inconclusive, PTAP TSG101 blk -6%, RGS4 inh 12%, KB-V1 MDR tox inactive, KB-3-1 cytotox inactive and SW480 rereplic 2.8µM*.
`O=C(O)c1cc(N/N=C/c2ccc(-c3ccccc3)cc2)ccc1Cl` gave MCF10A rerep 3.3µM*, PTAP TSG101 blk -4%, RGS4 inh inconclusive, KB-V1 MDR tox inactive, KB-3-1 cytotox inactive and SW480 rereplic inconclusive.
C=C1C=C(C)n2ncc(C(=O)N(CCc3ccccc3)Cc3ccccc3)c2N1 was read as KB-V1 MDR tox inactive and KB-3-1 cytotox inactive.
For Nc1nc(Cl)cc(N2CCCC2)n1 the results were MCF10A rerep 8%, PTAP TSG101 blk 2%, RGS4 inh -16%, KB-V1 MDR tox inactive, KB-3-1 cytotox inactive and SW480 rereplic -11%.
Screening COc1ccc(S(=O)(=O)N2CCOCC2)cc1NC(=O)Cc1ccc(Cl)c(Cl)c1 returned MCF10A rerep -5%, PTAP TSG101 blk -3%, RGS4 inh -12%, KB-V1 MDR tox inactive, KB-3-1 cytotox inactive and SW480 rereplic 7%.
